Measured values as given in PubChem BioAssay (NCATS).
Values joined by “and” are separate entries in the source; they are usually repeats but may differ in a detail not shown here. Equal entries are not always repeated. Results filed as inconclusive are left out. Unmarked numbers belong to inactive results. Active and inactive are the calls of the source. Calls come from the whole dose curve; as a rule, active = well fitted inhibition curve with a large enough effect; inconclusive = small, poorly fitted or top-dose-only effect; inactive = flat fitted curve, though single readings scatter.

tested on: NIH3T3; experiment: Cytotoxic Profiling of Annotated Libraries Using Quantitative High-Throughput Screening (AID 1296008); details: Five cell lines viability, CellTiter-Glo ATP luminescence, 48-72 h; max response: stronger effect = lower value; note: nearly all actives have a fitted effect of over 60% in size
Method in brief: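 Compounds were pin-transferred onto cells and incubated 48 or 72 hr at 37 degree Celsius, 95% humidity. CellTiter-Glo was added, plates sat 10 min at room temperature, then ATP-coupled luminescence was imaged as the viability read-out.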
% is set by controls: 0 for no effect and ±100 for the full control effect; potency is the fitted concentration of half-maximal effect.

| SMILES | Potency | max response [%] |
| --- | --- | --- |
| C[C@H]1[C@@H](OC(=O)CCC(=O)O)O[C@@H]2O[C@@]3(C)CC[C@@H]4[C@H](C)CC[C@@H]1[C@@]24OO3 | 20.9 µM (active) |  |
| CC(=O)O[C@@]12CO[C@H]1C[C@H](O)[C@@]1(C)C(=O)[C@H](O)C3=C(C)[C@@H](OC(=O)C(O)[C@@H](NC(=O)OC(C)(C)C)c4ccccc4)C[C@@](O)([C@@H](OC(=O)c4ccccc4)[C@@H]21)C3(C)C (some centres undefined) |  | -88.1 |
| c1cncc(CN2CCC(n3ncc4c(N5CCOCC5)nc(-c5ccc6[nH]ccc6c5)nc43)CC2)c1 | 9.35 µM (active) and 5.17 µM (active) |  |
| COc1ccc(C[C@@H](C)[C@@H](C)Cc2ccc(OC)c(OC)c2)cc1OC | 2.35 µM (active) |  |
| COC1=C2C[C@@H](C)C[C@H](OC)[C@@H](O)[C@@H](C)C=C(C)[C@H](OC(N)=O)[C@@H](OC)C=CC=C(C)C(=O)NC(=CC1=O)C2=O | 9.35 µM (active) |  |
| Nc1nc(=O)n([C@H]2C[C@H](O)[C@@H](CO)O2)cc1F | 0.0083 µM (active) |  |
| Cc1ccc([N+](=O)[O-])cc1S(=O)(=O)N(C)N=Cc1cnc2ccc(Br)cn12 | 0.0743 µM (active) |  |
| C[C@@]12C(=O)OC(=O)[C@@]1(C)C1CCC2O1 | 13.2 µM (active) |  |
| C[C@H](NCc1ccc(OCc2cccc(F)c2)cc1)C(N)=O | 4.18 µM (active) |  |
| O=C(Nc1cccc(Nc2ncc(Br)c(NCCc3cnc[nH]3)n2)c1)N1CCCC1 | 4.69 µM (active) |  |
| COc1cc2ncnc(Nc3cccc(Br)c3)c2cc1OC |  | -22 |
| CCNC(=O)Nc1ccc(-c2nc3c(c(N4CCOC[C@H]4C)n2)CCN(C2COC2)C3)cc1 | 5.9 µM (active) |  |
| CO[C@@H]1[C@@H](O)[C@H](O)[C@@H](n2c3c(Cl)cccc3c3c4c(c5c6cccc(Cl)c6[nH]c5c32)C(=O)NC4=O)O[C@@H]1CO | 1.66 µM (active) |  |
| COc1ccc(Nc2cc(-c3cnc(N)nc3)nc(N3CCOCC3)n2)cn1 | 3.32 µM (active) |  |
| Cc1[nH]c(C=C2C(=O)Nc3ccccc32)c(C)c1CCC(=O)O | 1.48 µM (active) |  |
| CNC(=O)c1ccc(Nc2cc(Nc3ccccc3S(=O)(=O)C(C)C)c3cc[nH]c3n2)nc1 | 2.35 µM (active) |  |
| CCOC(=O)N1CCN([N+]([O-])=NOc2ccc([N+](=O)[O-])cc2[N+](=O)[O-])CC1 | 9.35 µM (active) |  |
| C#CCC(Cc1cnc2nc(N)nc(N)c2n1)c1ccc(C(=O)N[C@@H](CCC(=O)O)C(=O)O)cc1 (some centres undefined) | 0.332 µM (active) |  |
| CCN(CC)Cc1ccc2cc(COC(=O)Nc3ccc(C(=O)NO)cc3)ccc2c1 | 2.31 µM (active) |  |
| Cn1cc(C2=C(c3c4n(c5ccccc35)CCC(CN)C4)C(=O)NC2=O)c2ccccc21 (centres undefined) | 16.6 µM (active) |  |
| CC(C)N1[N]C(=C2C=c3cc(O)ccc3=N2)c2c(N)ncnc21 | 0.526 µM (active) |  |
| CC(=O)NCC(=O)N1[C@H]2CC[C@H]1c1cc(Nc3ncc(C(F)(F)F)c(NC4CCC4)n3)ccc12 | 1.32 µM (active) |  |
| N=c1ccn2c(n1)O[C@H]1[C@@H](O)[C@@H](CO)O[C@H]12 | 3.32 µM (active) |  |
| CNC(=O)c1cccc(-c2ccc3c(N4CCOC[C@H]4C)nc(N4CCOC[C@H]4C)nc3n2)c1 | 0.418 µM (active) |  |
